Inconclusive results are not listed. Calls of active or inactive are those of the source. Calls come from the whole dose curve; as a rule, active = well fitted activation curve with a large enough effect in the signal ratio in the repeat runs (not every such curve was filed as active); inconclusive = weak or mixed curves, or effect the other way; inactive = no such curve, though single readings can be large or run the other way; the % refers to the signal ratio.
What follows are compounds tested against Peroxisome proliferator-activated receptor gamma (Homo sapiens) (UniProt P37231) (assay: qHTS assay to identify small molecule agonists of the peroxisome proliferator-activated receptor gamma (PPARg) signaling pathway (AID 743094)). Settings: HEK293H PPARg-UAS-bla, beta-lactamase FRET ratio, 17 h; series mostly up to 57 µM.
Peroxisome proliferator-activated receptor gamma (Homo sapiens), sequence (P37231 whole entry, looked up): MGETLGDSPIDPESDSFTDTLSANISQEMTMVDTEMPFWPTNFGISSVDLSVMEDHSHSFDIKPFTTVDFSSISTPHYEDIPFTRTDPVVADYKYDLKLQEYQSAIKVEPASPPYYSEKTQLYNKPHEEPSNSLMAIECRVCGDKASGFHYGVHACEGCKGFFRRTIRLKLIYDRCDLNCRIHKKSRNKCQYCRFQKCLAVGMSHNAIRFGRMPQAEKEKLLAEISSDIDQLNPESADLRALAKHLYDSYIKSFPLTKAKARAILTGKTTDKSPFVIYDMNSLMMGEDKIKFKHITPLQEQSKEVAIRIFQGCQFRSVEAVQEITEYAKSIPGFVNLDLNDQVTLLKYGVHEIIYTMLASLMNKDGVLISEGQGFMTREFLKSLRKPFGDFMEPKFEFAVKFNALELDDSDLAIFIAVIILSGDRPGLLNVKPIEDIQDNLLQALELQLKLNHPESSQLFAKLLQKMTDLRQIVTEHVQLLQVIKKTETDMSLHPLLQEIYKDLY
Text: U.S. Tox21 Program National Center for Advancing Translational Sciences [NCATS] NIH Chemical Genomics Center [NCGC] U.S. Environmental Protection Agency [EPA] National Institutes of Environmental Health Sciences [NIEHS] National Toxicology Program [NTP] U.S. Food and Drug Administration [FDA] Tox21 Assay Overview: The peroxisome proliferator-activated receptors (PPARs) are lipid-activated transcription factors of the nuclear receptor superfamily with three distinct subtypes namely PPAR alpha, PPAR delta (also called PPAR beta) and PPAR gamma (PPARg). All these subtypes heterodimerize with Retinoid X receptor (RXR) and these heterodimers regulate transcription of various genes. PPAR-gamma receptor (glitazone receptor) is involved in the regulation of glucose and lipid metabolism. To identify the compounds that activate PPAR-gamma signaling, GeneBLAzer PPAR gamma UAS-bla HEK293H cell line (Invitrogen, Carlsbad, CA, USA) containing a beta-lactamase reporter gene under control of the control of an upstream activator sequence (UAS) stably integrated into HEK293H cells was used to screen Tox21 compound library.
Tox21 Assay Protocol Summary: PPARg-bla cells were dispensed at 3000 cells/6uL/well in 1536-well black wall/clear bottom plates using a Multidrop Combi (Thermo Fisher Scientific, Waltham, MA) dispenser. After the assay plates were incubated at 37C and 5% CO2 for 5 h, 23 nL of compounds dissolved in DMSO, positive controls or DMSO only was transferred to the assay plate by a Pintool station (Kalypsys, San Diego, CA). The assay plates were incubated at 37C for 17 h. After 1 uL of LiveBLAzerTM B/G FRET substrate was added using a Bioraptr Flying Reagent Dispenser (FRD) workstation (Beckman Coulter, Indianapolis, IN, USA), the plates were incubated at room temperature for 1 h, and fluorescence intensity was measured by an Envision plate reader (PerkinElmer, Shelton, CT).
O=c1[nH]c(=O)c2cn[nH]c2[nH]1 was tested, and the outcome was “inactive”.
For CCCCCCCCOCCC#N, the outcome was “inactive”.
C=CC(=O)CC was tested, and the outcome was “inactive”.
With CCC(C)SSC(C)CC (stereo not given) the outcome was “inactive”.
With Nc1ccc(C(=O)NCC(=O)O)cc1 the outcome was “inactive”.
With CCc1ccc(CC)cc1 the outcome was “inactive”.
For COc1cc(C(=O)NC2CCCNC2)cc(OC)c1OC (stereo not given), the outcome was “inactive”.
C/C(=N\O)c1ccc(OCC(=O)N2CCCCC2)cc1 was tested, and the outcome was “inactive”.
C/C=C(\C)C=O was tested, and the outcome was “inactive”.
For Cc1ccccc1C#N, the outcome was “inactive”.
In the case of C[C@@H]1NC(=O)[C@@H](N)CNC(=O)[C@H](C2CCNC(N)=N2)NC(=O)/C(=C/NC(N)=O)NC(=O)[C@H](CNC(=O)C[C@@H](N)CCCN)NC1=O (stereo not given in full), the outcome is reported as “inactive”.
For N#CC1(N)CCCCC1, the outcome was “inactive”.
With CCOCCOCCOC(C)=O the outcome was “inactive”.
In the case of Cc1cc(C)c(N)c(Cl)c1, the outcome is reported as “inactive”.
N[C@H]1C(O)O[C@H](CO)[C@@H](O)[C@@H]1O (stereo not given in full) was tested, and the outcome was “inactive”.
For CC(=O)OC/C=C(/C)CCC=C(C)C, the outcome was “inactive”.
With CCCC(=O)C(CC)Sc1ccoc1C (stereo not given) the outcome was “inactive”.
In the case of Nc1nc(Cl)cc(Cl)n1, the outcome is reported as “inactive”.
For Cc1ccc2cccnc2c1, the outcome was “inactive”.
With CN(C)CCC[C@@]1(c2ccc(F)cc2)OCc2cc(C#N)ccc21 the outcome was “inactive”.
Cc1ccccc1OCC(=O)O was tested, and the outcome was “inactive”.
In the case of CC1(C)CC(N)CC(C)(C)N1, the outcome is reported as “inactive”.
With COC(=O)c1ccc(C(=O)O)cc1 the outcome was “inactive”.
Cc1ccc(OC(=O)CC(C)C)cc1 was tested, and the outcome was “inactive”.
With CNC(C)=O the outcome was “inactive”.
C=COCCCCO was tested, and the outcome was “inactive”.
In the case of CCCCCCCCCCCCCCCC/C=C/C1CC(=O)OC1=O (stereo not given), the outcome is reported as “inactive”.
In the case of NNC(=O)CCCCC(=O)NN, the outcome is reported as “inactive”.
With N#Cc1ccccc1C#N the outcome was “inactive”.
CCCCCCCCCCCCCCCC(=O)OC was tested, and the outcome was “inactive”.
For C=CCCCCCCCCCCCCCC, the outcome was “inactive”.
In the case of CC(C)(C)NCC(O)COc1cccc2c1CCC(=O)N2 (stereo not given), the outcome is reported as “inactive”.
CSC(=O)c1cccc2nnsc12 was tested, and the outcome was “inactive”.
For CCOC(=O)COc1ccc2c(C)c(CCN(CC)CC)c(=O)oc2c1Cl, the outcome was “inactive”.
Cc1cccc(N)n1 was tested, and the outcome was “inactive”.
With O=C1c2ccccc2C(=O)N1CO the outcome was “inactive”.
For c1coc(Cn2cccc2)c1, the outcome was “inactive”.
In the case of Cc1ccc(Br)cc1, the outcome is reported as “inactive”.
In the case of NNC(=O)OCc1ccccc1, the outcome is reported as “inactive”.
In the case of CCO/C=C1\N=C(c2ccccc2)OC1=O, the outcome is reported as “inactive”.
